High-throughput results (PubChem)
TDP1 cell CPT: qHTS for Inhibitors of human tyrosyl-DNA phosphodiesterase 1 (TDP1): qHTS in cells in presence of CPT; chicken DT40 Tdp1-/-;hTDP1 cells + 20 nM CPT, ATP luminescence, 48 h; Potency, µM (doses to about 46.2 µM), for the others: top-dose activity change, negative = growth inhibition, usual class: inhibitors; actives 12% (n = 420,000); note: % is set by controls: 0 for no effect and ±100 for the full control effect; nearly all actives have a fitted effect of over 55% in size
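Chicken DT40 Tdp1-/- cells stably complemented with human TDP1 were seeded at 400 cells/well in medium containing 20 nM camptothecin, exposed to pin-transferred compounds, and grown at 37 °C for at least 48 hr. Viability was read as ATP luminescence.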
TDP1 cell noCPT: qHTS for Inhibitors of human tyrosyl-DNA phosphodiesterase 1 (TDP1): qHTS in cells in absence of CPT; Potency, µM (titrated, usually from 46.2 µM), for the others: top-dose activity change, negative = growth inhibition, most hits filed as inhibitors; AID 686978, 2013; DT40 Tdp1-/- hTDP1 cells, no CPT, ATP luminescence, 48 h; actives 15% (n = 420,000); note: % is set by controls: 0 for no effect and ±100 for the full control effect; nearly all actives have a fitted effect of over 55% in size
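Stably hTDP1-transfected Tdp1-null chicken DT40 cells were treated with library compounds minus camptothecin and grown for at least 48 hr at 37 °C, after which cellular ATP was quantified by luminescence.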
ClpP mod: qHTS Assay for Activators of ClpP. actives 1.9% (n = 340,000). ATP-dependent Clp protease proteolytic subunit (Bacillus subtilis (strain 168)), P80244. purified B. subtilis ClpP, FRET peptide cleavage, 20 min. AID 651965, 2013. Potency, µM (doses to about 57.5 µM), inactives show at the top dose activity change, negative = active; active = well fitted falling curve with a large enough effect; inconclusive = small, poorly fitted or top-dose-only effect; inactive = no such curve, though single readings can be large or run the other way; note: the source files actives as falling curves though it sought activators and does not explain the sign; nearly all actives have a fitted effect of over 65% in size
Target sequence (P80244 whole entry, looked up): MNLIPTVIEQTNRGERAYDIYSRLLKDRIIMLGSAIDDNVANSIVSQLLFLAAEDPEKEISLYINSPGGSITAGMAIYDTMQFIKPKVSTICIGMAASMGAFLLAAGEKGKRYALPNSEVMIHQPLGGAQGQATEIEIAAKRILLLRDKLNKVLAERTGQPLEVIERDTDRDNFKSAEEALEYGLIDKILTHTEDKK
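ClpP 10 microg/mL final, pH 8 Tris/KCl buffer with BSA, glycerol, Tween-20; compound pinned in; FRET-FV substrate; RT 20 min; Ex320/Em430; ΔFRET vs ADEP 5.8 microM, DMSO, no enzyme.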
TDP1 inh: qHTS Assay for Inhibitors of Tyrosyl-DNA Phosphodiesterase (TDP1); actives 0.28% (n = 350,000); AID 485290, 2010; recombinant TDP1, AlphaScreen DNA substrate cleavage; Tyrosyl-DNA phosphodiesterase 1 (Homo sapiens), Q9NUW8; Potency, µM (top dose mostly 130 µM), for inactives: at the top dose activity change, negative = inhibition, hits mostly inhibitors; note: % is set by controls: 0 for no effect and ±100 for the full control effect; nearly all actives have a fitted effect of over 40% in size
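E. coli-derived human Tdp1, 1 nM final. Cpd preinc 15 min RT; substrate 15 nM final, 5 min RT; AS bead mix 10 ug/ml final, 10 min RT. Signal loss = tyrosine-FITC cleavage. No-enzyme wells = max signal.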
Active calls of the source: *; ? = inconclusive; . = not tested or not shown; [ ] = remark or other dose. Compounds with a hit are over-represented: about 17% of the library has one in this group of screens. Unless noted, calls come from the whole dose curve; as a rule, active = well fitted curve in the direction sought with a large enough effect; inconclusive = small, poorly fitted or top-dose-only effect, or another doubt; inactive = no such curve, though single readings can be large; an effect the other way counts as inactive or inconclusive. Potency is the fitted concentration of half-maximal effect.

SMILES	TDP1 cell CPT	TDP1 cell noCPT	ClpP mod	TDP1 inh
C[C@@]12CCC3[C@@](CCC4[C@@]3(C)CCC[C@@]4(C)C(=O)O)(CC1=O)C2 (stereo not given in full)	2%	-14%	-3%	1%
Cc1ccccc1NC(=O)COC(=O)c1ccccc1OCC(=O)Nc1ccc(Br)cc1	-4%	5%	-2%	.
CC1(C)S[C@@H]2[C@H](NC(=O)Cc3ccccc3)C(=O)N2[C@H]1C(=O)O (tested in a mixture with another compound)	-2%	?	.	.
O=c1c2ccccc2sn1-c1cc(S(=O)(=O)N2CCOCC2)ccc1N1CCCCC1	2.5µM*	5.6µM*	1%	1%
CCC1CCc2nc3sc(C(=O)Nc4ccc(C)cc4C)c(N)c3cc2C1 (stereo not given)	?	23µM*	4%	.
COc1ccc(NC(=O)N(C)C[C@H]2Oc3c(NC(=O)Nc4ccc(C(F)(F)F)cc4)cccc3C(=O)N([C@H](C)CO)C[C@@H]2C)cc1	16µM*	13µM*	-1%	2%
Cc1c(Cl)cccc1NC(=O)CCN1C(=O)C2CC=CCC2C1=O (stereo not given)	1%	3%	11%	3%
O=C1CC(c2ccccc2F)c2c(c3ccccc3[nH]c2=O)O1 (stereo not given)	-21%	-21%	.	-2%
Cn1c(-c2ccccc2)cc(=O)n1-c1ccccc1	-25%	?	.	.
Cc1ccc2oc(C(=O)Nc3nnc(CC(C)C)s3)cc(=O)c2c1	0%	-15%	0%	9%
O=C(Nc1nccs1)C1CCCN(S(=O)(=O)c2cccc3cccnc23)C1 (stereo not given)	?	15µM*	0%	7%
Cc1ccc2nc(C)cc(Nc3ccc4c(c3)OCCO4)c2c1	22µM*	13µM*	-2%	8%
COc1ccccc1CNC(=O)c1c[nH]c2ccc(S(=O)(=O)Nc3cc(C)cc(C)c3)cc2c1=O	?	21µM*	-25%	0%
O=C(OCc1ccccc1)N1CCC2CC1c1cc(-c3cc4ccccc4o3)ccc12 (stereo not given)	?	?	4%	.
CCOC(=O)N1CCN(Cc2ccc3ccccc3c2)CC1	-13%	?	-1%	.
O=C(CN1CCN(c2ccccc2O)CC1)Nc1cccnc1Cl	-22%	-13%	.	3%
COc1ccc([C@H]2C[C@H](O)[C@@H](n3cc(COC(=O)c4ccccc4)nn3)CN2CC2CCCCC2)cc1	23µM*	23µM*	-5%	.
CCn1cc(C(=O)NCCc2ccc(OC)c(OC)c2)c(=O)c2cc(S(=O)(=O)N3CCc4ccccc4C3)ccc21	?	26µM*	?	2%
CCCCCCCCN1C(=O)[C@H](CC(=O)N2CCN(C(=O)C3CC3)CC2)C[C@@]2(C(=O)OC)CCCCC=C12	?	16µM*	2%	.
CCCS(=O)(=O)NC(=O)C1(C)CCCN(C(=O)c2cc(OC)ccc2Br)C1 (stereo not given)	-4%	-2%	0%	.
CC(C)(C)NC(=S)N1CCC(C(=O)c2ccc(Cl)cc2)CC1	-11%	-2%	-4%	.
CCCCC(OC(=O)CN1C(=O)COc2ccccc21)C(=O)NC1CCCCC1 (stereo not given)	-1%	16µM*	.	.
O=C1CNC(=S)N1Cc1ccccc1Cl	5%	-5%	1%	.
COc1cccc(/C=C2\Oc3cc(OCC(=O)N4Cc5ccccc5C[C@H]4C(=O)O)ccc3C2=O)c1	-29%	?	-9%	.
CC(=O)c1nnn(-c2ccc(C)cc2Cl)c1C	-5%	-2%	1%	3%
SMILES	TDP1 cell CPT	TDP1 cell noCPT	ClpP mod	TDP1 inh
Cc1cc(/C=C2\C(=N)N3N=C(C(C)C)SC3=NC2=O)c(C)n1Cc1ccccc1	14%	0%	.	-19%
Cc1cc(NCCCN2CCOCC2)n2ncc(-c3ccc(Cl)cc3)c2n1	?	?	25µM*	2%
COc1ccc(-c2ccc(C(=O)Nc3cccc(NS(C)(=O)=O)c3)c3occc23)c(C)c1	16µM*	?	4%	.
Cn1c(=O)c2c(ncn2Cc2ccccc2)n(C)c1=O	?	-29%	0%	2%
C[n+]1c(-c2ccccc2)cc2c(=Cc3ccc([N+](=O)[O-])cc3)c3ccccc3n21	1.8µM*	4.1µM*	-4%	.
CS(=O)(=O)OCCCNCCCOS(C)(=O)=O	2%	-21%	.	.
CCOC(=O)N1CCN(C(=O)/C=C/c2ccc(C(C)(C)C)cc2)CC1	?	16µM*	-5%	3%
CN(C)CCNc1nc2sc3c(c2c(=O)n1-c1ccc(F)cc1)CCCCC3	21µM*	?	-1%	-3%
O=C(N/N=C/c1ccncc1)c1cccc(NC(=O)c2ccc(Cl)cc2)c1	-6%	1%	-1%	0%
CCOC(=O)Cc1csc(NC(=O)c2sc3nc4c(C)cc(C)cc4cc3c2N)n1	?	18µM*	-5%	-3%
CCOC(=O)c1ccc(NC(=O)c2nn(C)c3c2COc2ccccc2-3)cc1	?	-5%	-2%	14%
Cc1cccc(Cn2c(-c3cccc(Br)c3)nc3ccccc32)c1	18µM*	16µM*	32µM*	-3%
CCCn1c(=O)c2sccc2n2c(CCCC(=O)N3CCN(c4ccccc4OC)CC3)nnc12	18µM*	?	17%	5%
COc1ccc(NC(=O)c2cccc(-n3c(C)ccc3C)c2)c(OC)c1	?	26µM*	3%	2%
Cc1ccc(C)c(NC(=O)c2cnn(-c3cccc(F)c3)c2C2CCN(C(=O)OC(C)(C)C)CC2)c1	?	23µM*	-8%	-1%
Cc1ccc(S(=O)(=O)c2nnn3c2nc(N2CCOCC2)c2ccccc23)c(C)c1	?	?	-6%	15%
Cc1ccc2nc(/C=C/c3cccc(F)c3)ccc2c1	1%	?	.	-6%
Cc1nc2ccc(S(=O)(=O)NC(CC(C)C)C(=O)N3CCN(c4ccc(F)cc4)CC3)cc2s1 (stereo not given)	?	?	-20%	3%
Cc1nc(-c2ccccc2)sc1CCNC(=O)C(=O)Nc1ccc2c(c1)OCO2	.	.	3%	8%
CCc1nc(CN2CCOc3ccc(C(O)C4CCCCC4)cc3C2)c(C)[nH]1 (stereo not given)	?	18µM*	.	.
